Hits are enriched below; roughly 2.5% of the tested compounds scored in any of these assays.
Casp7 inh: caspase-7 (human) inhibition, allosteric or competitive; P55210; recombinant caspase-7, Ac-DEVD-AFC fluorescence rate; Potency, µM (highest dose often 57.5 µM), hits mostly inhibitors; actives 0.02% (n = 75,000); active = well fitted inhibition curve with a large enough effect in the main read-out, with a control signal flat, not every such curve was filed as active; inconclusive = small, poorly fitted or top-dose-only effect, or a change in a side signal
FLuc inh: inhibitors of firefly luciferase; P08659; purified firefly luciferase, luminescence, 8 min; Potency, µM (series often up to 57.1 µM), most hits filed as inhibitors; actives 2.2% (n = 72,000); AID 411; also: nearly all actives have a fitted effect of over 40% in size
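Inhibition of light generation by firefly luciferase from ATP and luciferin was profiled with concentration-response curves per sample, ATP held at 10 uM within the enzyme's linear range. Plates were read by luminescence after an 8-minute ambient incubation.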
IkB sig inh: inhibitors of IkB signaling in ABC-DLBCL cells. ABC-DLBCL IkBa-CBG/CBR dual luciferase ratio, 4 h; response scale: scaled: untreated 0%, proteasome inhibitor 100%. Potency, µM (doses to about 57.1 µM). actives 0.04% (n = 110,000); active = well fitted curve in the direction sought with a large enough effect in the signal ratio, not every such curve was filed as active; inconclusive = small, poorly fitted or top-dose-only effect, or a change in a side signal; the % refers to the signal ratio;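 also: the direction sought is a rising ratio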
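Curves were fitted separately to fusion (green), unfused (red) and ratio luminescence, then classed by r2, magnitude and activity. Cells: OCI-Ly3, 4 h compound plus doxycycline at 37C; 10 uM MG-132 defined full response.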
p53ts 39C tox: p53ts cell cytotoxicity, nonpermissive temperature. H1299-p53A138V viability at 39C, ATP luminescence, 24 h. Potency, µM (highest dose often 46.1 µM), hits mostly cytotoxic. actives 1.5% (n = 130,000). AID 902; also: nearly all actives have a fitted effect of over 55% in size
p53ts 32C tox: kills p53ts cells at the permissive temperature; H1299-p53A138V at 32C, ATP luminescence viability, 24 h; Potency, µM (titrated, usually from 46.1 µM), usual class: cytotoxic; actives 0.93% (n = 130,000); AID 924; also: nearly all actives have a fitted effect of over 55% in size
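ATP-content luminescence (ATPlite) read-out after 24 h compound exposure at 32C in H1299-p53A138V cells (600/well). Tested up to 46 uM. Normalized to DMSO (0%) and 100 uM tamoxifen (100% killing); Hill-fit AC50.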
Casp1 inh: caspase-1 (human) inhibition, allosteric or competitive; Caspase-1 enzyme, Ac-WEHD-AFC fluorogenic rate; Potency, µM (series often up to 57.5 µM), most hits filed as inhibitors; actives 0.03% (n = 75,000)
Large screens that a line does not name were inactive; ! = not confirmed by another sample. Unless noted, calls follow the shape of the dose curve; as a rule, active = well fitted curve in the direction sought with a large enough effect; inconclusive = small, poorly fitted or top-dose-only effect, or another doubt; inactive = no such curve, though single readings can be large; an effect the other way counts as inactive or inconclusive.

COc1cc(OC)cc(-c2nc(-c3ccc(Br)cc3)no2)c1	none
CCN(c1cccc(C)c1)C(CNS(=O)(=O)c1ccccc1)c1ccccc1 (configuration not stated)	IkB sig inh inconclusive, p53ts 39C tox 13µM (no result: Casp7 inh, FLuc inh, Casp1 inh)
CC(NC(=O)COC(=O)CCNC(=O)c1ccco1)C12CC3CC(CC(C3)C1)C2 (configuration not stated)	none
O=C(CSc1nnc(-c2cccs2)n1-c1ccccc1)c1ccc2c(c1)OCCO2	none
Cc1ccc2sc(-c3ccc(N)cc3)nc2c1	p53ts 39C tox 3.2µM, p53ts 32C tox 2.5µM (no result: Casp7 inh, FLuc inh, Casp1 inh)
O=C(Nc1ccc2nsnc2c1)c1ccc2c(c1)OCO2	FLuc inh 3.2µM, IkB sig inh inconclusive, p53ts 39C tox inconclusive, p53ts 32C tox inconclusive
O=C1C(Cl)=C(NCCN2CCOCC2)C(=O)c2ncccc21	p53ts 39C tox 5µM, p53ts 32C tox 3.2µM, Casp1 inh 6.3µM (no result: FLuc inh, IkB sig inh)
COc1ccc2cc(-c3nc(-c4ccc(N(C)C)cc4)no3)c(=O)oc2c1	none (no result: Casp7 inh, FLuc inh, Casp1 inh)
COc1ccc2nc(NC(=O)c3ccoc3C)sc2c1	FLuc inh 3.2µM, IkB sig inh inconclusive, p53ts 39C tox inconclusive, p53ts 32C tox 7.9µM
O=C1C(Cl)=C(NC2CCc3ccccc32)C(=O)c2ncccc21 (configuration not stated)	Casp7 inh inconclusive, p53ts 39C tox 6.3µM, p53ts 32C tox 2.5µM, Casp1 inh 1.6µM (no result: FLuc inh, IkB sig inh)
CN=c1scc(C)n1/N=C/c1ccc(O)cc1	FLuc inh 13µM, p53ts 39C tox inconclusive, p53ts 32C tox 7.9µM
CCC(=O)NC(c1ccccc1OC)c1ccc2cccnc2c1O (configuration not stated)	none (no result: Casp7 inh, FLuc inh, IkB sig inh, Casp1 inh)
CCOCCn1c(CN2CCN(c3ccccc3)CC2)nc2c1c(=O)n(C)c(=O)n2C	none
CC(=O)N(c1cccc(Br)c1)C1C=CS(=O)(=O)C1 (configuration not stated)	none
COc1ccc(OCC(O)Cn2c(=N)n(CCN3CCCCC3)c3ccccc32)cc1 (configuration not stated)	p53ts 39C tox 13µM!
Cc1ccccc1-c1noc(-c2ccc(O)cc2)n1	FLuc inh 20µM, IkB sig inh inconclusive
Cc1cccc(CNc2cc(-c3ccc(N(C)C)cc3)ncn2)c1	none
COc1ccccc1-c1nc(-c2ccncc2)no1	FLuc inh 20µM
COc1ccc2c(c1)-c1nc(NC(=O)c3ccco3)sc1CC2	IkB sig inh inconclusive
O=C(O)c1cc(NCc2cccs2)ccc1N1CCOCC1	none
N=c1n(CCO)c2ccccc2n1CCOc1ccc(Cl)cc1Cl	IkB sig inh inconclusive, p53ts 39C tox 13µM, p53ts 32C tox inconclusive
Cc1ccc(C(=O)Nc2nc3c(s2)CCCC3)o1	Casp7 inh inconclusive (no result: Casp1 inh)
Cc1ccc(OCCCn2c(CO)nc3ccccc32)cc1	FLuc inh 20µM
O=C(Nc1ccc2oc(Cc3ccc(Cl)cc3)nc2c1)c1cccnc1	IkB sig inh inconclusive
COc1nc(-c2ccc(C)cc2)ccc1-c1noc(-c2ccccc2Br)n1	none (no result: Casp7 inh, FLuc inh, Casp1 inh)
CCOC(=O)c1c(N)sc(C(=O)Nc2ccc3c(c2)OCO3)c1C	FLuc inh 0.79µM, IkB sig inh inconclusive, p53ts 39C tox 2.5µM, p53ts 32C tox 4µM
Cc1onc(-c2ccccc2Cl)c1C(=O)Nc1ccc2c(c1)OCO2	none (no result: FLuc inh, IkB sig inh)
CCN(C(=O)Cn1nc(Cc2cccnc2)c2ccccc2c1=O)c1ccccc1F	IkB sig inh inconclusive (no result: Casp7 inh, FLuc inh, Casp1 inh)
Cc1ccn2cc(-c3ccc(C)c(NS(=O)(=O)c4ccc(Cl)cc4)c3)nc2c1	IkB sig inh inconclusive (no result: Casp7 inh, FLuc inh, Casp1 inh)
CCCC(=O)Nc1nc2ccc(OC)cc2s1	FLuc inh 13µM, IkB sig inh inconclusive
CN(C(=O)c1ccco1)c1nnc(C23CC4CC(CC(C4)C2)C3)s1	FLuc inh 20µM, p53ts 39C tox inconclusive, p53ts 32C tox inconclusive
Cc1nc2ccccc2n1CCc1nc2c3ccccc3nc(SCc3ccc(F)cc3)n2n1	p53ts 39C tox inconclusive (no result: Casp7 inh, FLuc inh, Casp1 inh)
CCCC(=O)Nc1cc(Cl)ccc1N1CCN(C(=O)CC)CC1	none
Cc1ccc2c(c1)C(=O)[C@@]1(O)CCN(c3ccccc3)C1=N2	FLuc inh 13µM
Cc1cc(NCCN2CCOCC2)n2ncc(-c3ccc(Cl)cc3)c2n1	none
Cc1cccc(N2CC(=O)N(c3cccc(C)c3)CC2=O)c1	none (no result: Casp7 inh, IkB sig inh, p53ts 39C tox, p53ts 32C tox, Casp1 inh)
COc1ccc(-c2nc(-c3ccc(Br)cc3)no2)c(OC)c1	FLuc inh 2.5µM, p53ts 32C tox inconclusive
COc1cc(-c2noc(CCCC(=O)NCc3ccco3)n2)cc(OC)c1OC	none
COC(=O)c1c(-c2cccs2)csc1NC(=O)c1ccc(Cl)cc1	IkB sig inh inconclusive (no result: Casp7 inh, FLuc inh, Casp1 inh)
COc1ccc2nc(NC(=O)c3cccc(OCc4c(C)noc4C)c3)sc2c1	FLuc inh 13µM, IkB sig inh inconclusive, p53ts 32C tox inconclusive
O=C(NC1CCCCC1)C(c1ccncc1)N(Cc1ccc2c(c1)OCO2)C(=O)C(F)(F)F (configuration not stated)	none (no result: Casp7 inh, FLuc inh, IkB sig inh, Casp1 inh)
COc1ccc(Cl)cc1NC(=O)CSc1nnc2[nH]c(=O)cc(-c3ccccc3)n12	IkB sig inh inconclusive, p53ts 39C tox 3.2µM, p53ts 32C tox inconclusive (no result: Casp7 inh, FLuc inh, Casp1 inh)
O=C(Nc1nc2c(s1)CCCC2)c1ccc(Br)o1	FLuc inh 6.3µM, IkB sig inh inconclusive, p53ts 39C tox inconclusive, p53ts 32C tox inconclusive
CC1CCC/C(=C\Nc2ccc3c(c2)OCO3)C1=O (configuration not stated)	FLuc inh 10µM

From PubChem
